# Assay results: PubChem BioAssay AID588346 (National Center for Advancing Translational Sciences (NCATS), 2011)
# Inconclusive results are not listed. A number with no mark means an inactive call. Calls follow the shape of the dose curve; as a rule, active = well fitted curve in the direction sought with a large enough effect; inconclusive = small, poorly fitted or top-dose-only effect, or another doubt; inactive = no such curve, though single readings can be large or run the other way.
# Test: qHTS Assay for Inhibitors of Histone Lysine Methyltransferase G9a: Hit Confirmation in b-rIgG Counterscreen
# Conditions: AlphaScreen b-rIgG bead counterscreen, signal interference; series mostly up to 55.7 µM; activity change, negative = inhibition: at the top concentration
# Excerpt: Methylated lysines, on the N-terminal tails of histone proteins serve as epigenetic markers to recruit factors that can then modify local chromatin structure to lead to functional consequences. G9a and other members of the SUV39 family of the SET domain-containing superfamily of histone lysine methyltransferases (HMT) have been identified to specifically methylate Lys9 of histone H3 (H3K9). G9a catalyzes the mono- and di-methylation of H3K9 in mammalian euchromatic regions, where the resulting H3K9me2 is indicative of transcriptional repression. […] The inhibition of G9a will result in transcriptional activation and work synergistically with DNA methyltransferase and histone deacetylase inhibitors, to kill cancer cells. This qHTS assay for identification of G9a inhibitors is a chemiluminescence based AlphaScreen (PerkinElmer). Methylation of biotinylated-histone peptide is measured through specific antibody-based detection, in conjunction with streptavidin-coated donor and anti-IgG antibody-coated acceptor beads. The method is particularly well suited for detection of inhibitors acting by the desired histone peptide competitive mechanism and is applicable to testing other HMTs. Although AlphaScreen has significant advantages with its utility in a variety of epigenetic target assays, the primary screening data provided in this deposition should be used with caution due to the prevalence of screening artifacts. Because an AlphaScreen counterscreen is highly recommended to be run against any putative actives to eliminate non specific artifacts, this assay was used as a counterscreen. Quinn et al. A chemiluminescence-based method for identification of histone lysine methyltransferase inhibitors. Mol Biosyst 6(5): 782-8. 2010. PMID: 20567762 [2] Baell,Holloway. New substructure filters for removal of pan assay interference compounds (PAINS) from screening libraries and for their exclusion in bioassays. J Med Chem. 53(7):2719-40. 2010. PMID: 20131845 NIH Chemical Genomics Center [NCGC] NIH Molecular Libraries Probe Production Network [MLPCN] MLPCN Grant: MH084681-02 Assay Submitter (PI): Structural Genomic Consortium - Toronto, Peter Brown
# Biotinylated rabbit-IgG (b-rIgG) (Santa Cruz Biotechnology, Inc., Santa Cruz, CA) was added to 1,536-well plates in a 3 uL dispense. Compounds were added in a 23 nL pin-transfer step, and plates were incubated at room temperature for 15 min. Streptavidin-coated donor and anti-rIgG acceptor AlphaScreen beads were added (1 uL) for final concentrations of 20 ug/mL each bead and 1 nM b-rIgG, and plates read on the Envision after a 15 min incubation at room temperature in the dark.
row,SMILES,"activity change, negative = inhibition"
1,Oc1ccc2c3c1O[C@H]1[C@@H](O)CC[C@@]4(O)C(C2)N(CC2CCC2)CCC314 (some centres not stated),-11.1%
2,C/C(O)=C(\C#N)C(=O)Nc1cc(Br)ccc1Br,23.4%
3,CCCN(CCC)CCc1c[nH]c2ccc(C(N)=O)cc12,62.1% [at 114 µM]
4,CN1CSC(=S)N(C)C1,17%
5,O=C1NC(=O)N(CCc2ccc(F)cc2)C(=O)/C1=C/C=C/c1ccccc1,-5.53%
6,NCCc1c[nH]c2ccc(O)cc12,-25.5%
7,COc1ccc(OC)c(N2C(=O)NC(=O)/C(=C\c3ccc([N+](=O)[O-])s3)C2=O)c1,0.425%
